Source: the supplement of paper PMC12636033
± gives the standard deviation of the averaged measurements. Over roughly 33,000 sequences, “E-score (rank enrichment, -0.5 to 0.5)” has its median near -0.0028; the highest 2% begin near 0.23. The entries come from a sample that favours the highest values as a whole.

System: 2Sb-muMax20 (muMax20 with two 1,3-bis(methyl)benzene Cys staples, A13C/A17C and Q88C/A92C, C-terminal Lys)
Assay: PBM 8-mer E-score (E-score (rank enrichment, -0.5 to 0.5)); higher = stronger preferential binding
Procedure: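 Protein binding microarray (universal PBM chip covering all 10-mers in fixed probe flanks) with chemically synthesized human Max(13-93) bHLH-LZ analogs (not full-length Max) bearing noncanonical residues (hArg, Tha, Aib, Nle at 65) and aromatic Cys staples. Read-out per 8-mer (and its reverse complement): E-score (rank-based enrichment, -0.5 to 0.5) and Z-score of median probe intensity.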

In order of rising “PBM 8-mer E-score” value:
1. CCGTAACC  -0.243 ± 0.07
2. ACCTGCCC  -0.236 ± 0.049
3. CTGTGGTC  -0.235 ± 0.017
4. ATGGACCG  -0.222 ± 0.029
5. CAACCGGG  -0.22 ± 0.053
6. CAGTCTGG  -0.18 ± 0.038
7. ACCTCGAC  -0.178 ± 0.084
8. GCGGCGAC  -0.148 ± 0.0016
9. ATGGATTA  -0.131 ± 0.0052
10. GATTCGAC  -0.119 ± 0.031
11. AGGCAGGC  -0.109 ± 0.057
12. CCCGTCGA  -0.109 ± 0.064
13. TCGCGTCA  -0.0876 ± 0.026
14. AAAACTGC  -0.0787 ± 0.029
15. CTGACCAC  -0.0726 ± 0.025
16. GCTCTCTA  -0.0575 ± 0.015
17. AACCGTAT  -0.0505 ± 0.036
18. TGTGCACA  -0.0483 ± 0.071
19. CCGATGCC  -0.029 ± 0.062
20. CACAGCAC  -0.0272 ± 0.038
21. AGCGTCAA  -0.0167 ± 0.026
22. ACCCAAGC  -0.0166 ± 0.044
23. AGTCGCCC  -0.0113 ± 0.15
24. ATATTTCC  -0.00852 ± 0.065
25. AGGTGGAA  -0.00713 ± 0.04
26. ACCCAAAA  -0.0026 ± 0.17
27. GCAGGTGA  -0.000525 ± 0.049
28. TAAAACAA  -0.00029 ± 0.077
29. CAAATTCG  0.000655 ± 0.064
30. CCTACACC  0.00456 ± 0.037
31. AGCACAGA  0.00824 ± 0.026
32. GAAACAAC  0.0094 ± 0.1
33. CTGCAATA  0.0131 ± 0.065
34. ACTCAGAA  0.0145 ± 0.00035
35. AATTGTAG  0.0147 ± 0.034
36. AACATGCT  0.0156 ± 0.11
37. AGGCATAG  0.017 ± 0.038
38. ATGCATCG  0.0238 ± 0.0075
39. CGTGCCCC  0.0242 ± 0.014
40. CTGTGCGC  0.0257 ± 0.14
41. CACTTAAG  0.0265 ± 0.011
42. ATAGCAAC  0.031 ± 0.02
43. CATTGTAG  0.033 ± 0.059
44. GAAACATC  0.0426 ± 0.019
45. AAAGCAAC  0.0449 ± 0.04
46. CTGCATAC  0.0495 ± 0.019
47. GATTGTAC  0.051 ± 0.031
48. CCAAGCAA  0.0514 ± 0.029
49. ACCCAAAG  0.0519 ± 0.028
50. CTGCATTC  0.0548 ± 0.014
51. ACCCAAGG  0.0572 ± 0.07
52. CGAGTTAA  0.0575 ± 0.082
53. GTGCATCA  0.0577 ± 0.073
54. GTTATTAA  0.0581 ± 0.1
55. ACCTGTCC  0.0598 ± 0.062
56. AATGGCGT  0.0723 ± 0.025
57. ACACAAGA  0.0809 ± 0.01
58. GTGCATTA  0.0825 ± 0.077
59. AGGAAACA  0.0889 ± 0.046
60. GTTAAGTA  0.0909 ± 0.029
61. CTTAGTAC  0.0932 ± 0.025
62. AAACGAAT  0.0979 ± 0.067
63. CAAACAAA  0.0981 ± 0.0047
64. CTGCATTA  0.0983 ± 0.0036
65. CAAGAAGA  0.0996 ± 0.012
66. GATTATTA  0.1 ± 0.071
67. AGTAAGTC  0.1006 ± 0.00054
68. TATCCAAA  0.103 ± 0.028
69. ATAACCTG  0.113 ± 0.024
70. CAAGTAAA  0.114 ± 0.018
71. GTGCAATA  0.118 ± 0.07
72. ATTAAGTG  0.122 ± 0.011
73. CGTGCACA  0.123 ± 0.094
74. ACTCACAA  0.124 ± 0.028
75. AGTAAGTA  0.126 ± 0.027
76. ATGCATTG  0.133 ± 0.0027
77. CTATTTCA  0.135 ± 0.01
78. AACGTTCC  0.142 ± 0.028
79. AAAACCCA  0.145 ± 0.034
80. ATAGCAAG  0.157 ± 0.0043
81. AAAAACAA  0.158 ± 0.049
82. CATAAGTA  0.163 ± 0.049
83. ATTACGAG  0.164 ± 0.013
84. AATTGTAA  0.165 ± 0.011
85. AAAGCAAG  0.167 ± 0.024
86. AAAACATA  0.1684 ± 0.0003
87. AATAAGTG  0.17 ± 0.066
88. AAACGTTT  0.171 ± 0.011
89. ATGCATAA  0.213 ± 0.023
90. AATATGGC  0.221 ± 0.025
91. ACATTATA  0.222 ± 0.013
92. AGTAAGTG  0.2306 ± 0.0021
93. ATAGCAAT  0.234 ± 0.05
94. ATTAAGTA  0.236 ± 0.026
95. AATTGTAC  0.2375 ± 0.0016
96. CATTGTAC  0.238 ± 0.031
97. GAAAACAA  0.244 ± 0.069
98. ATGCATTC  0.248 ± 0.054
99. ATGCATAC  0.253 ± 0.0083
100. CTATTTCC  0.259 ± 0.0072
101. AAAGCAAT  0.268 ± 0.011
102. GAAACATA  0.268 ± 0.048
103. ATGCAATA  0.269 ± 0.021
104. ACCCAAAT  0.277 ± 0.028
105. ACCCAAGT  0.282 ± 0.052
106. AATAAGTA  0.285 ± 0.0052
107. GAAACAAA  0.301 ± 0.065
108. ATGCATTA  0.311 ± 0.01
109. ATGCATCA  0.332 ± 0.0056
110. CGTGCACG  0.357 ± 0.019
